Laboratory results: PubChem BioAssay AID633 (Emory University Molecular Libraries Screening Center, 2007)
About 1,100 (1.3%) of roughly 86,000 compounds were called active. The sample holds actives, similar compounds and a random draw of the others, so the mix is not that of the screen. A number with no mark means an inactive call.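 The calls were made as follows: active = compounds whose percent inhibition of the receptor-coactivator binding signal exceeds about 50% in the single-dose screen (limit read from the data); inactive = the rest.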

Target: Estrogen receptor beta (Homo sapiens) (UniProt Q92731)
Sequence (Q92731 whole entry, looked up, the tested form may be a part): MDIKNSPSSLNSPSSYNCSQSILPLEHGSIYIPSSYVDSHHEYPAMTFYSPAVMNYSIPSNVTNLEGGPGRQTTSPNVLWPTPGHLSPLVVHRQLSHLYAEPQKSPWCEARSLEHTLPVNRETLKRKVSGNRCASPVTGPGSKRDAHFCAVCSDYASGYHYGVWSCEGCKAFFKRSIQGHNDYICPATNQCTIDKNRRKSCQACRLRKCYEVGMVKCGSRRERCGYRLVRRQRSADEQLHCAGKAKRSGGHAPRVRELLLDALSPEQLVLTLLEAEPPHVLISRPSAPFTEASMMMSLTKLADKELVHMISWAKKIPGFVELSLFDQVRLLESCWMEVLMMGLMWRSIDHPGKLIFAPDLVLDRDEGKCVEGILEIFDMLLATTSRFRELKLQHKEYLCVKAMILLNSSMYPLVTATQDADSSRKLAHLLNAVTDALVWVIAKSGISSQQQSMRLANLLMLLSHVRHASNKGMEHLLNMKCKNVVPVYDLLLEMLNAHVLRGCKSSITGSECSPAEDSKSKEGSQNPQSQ
Assay: inhibitors of ERβ-SRC1 coactivator interaction, primary screen, biochemical, TR-FRET, ERβ LBD, SRC-1 peptide (AID 633);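 also: 0% = receptor plus peptide wells without compound and 100% = peptide-only wells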
Details: TR-FRET ER-beta LBD / SRC1-Cy5 peptide binding; at 25.6 µM; hits give high values; receptor agonist-loaded with 1 µM estradiol

Compound	inhibition
O=C(Oc1ccccc1C(=S)N1CCCCC1)c1cc([N+](=O)[O-])cc([N+](=O)[O-])c1	-10.5%
COc1ccc(N2C(=O)C3CCCN3C2c2cccs2)cc1 (stereo unspecified)	-13.6%
COc1ccc(OC)c(Nc2nc(-c3ccc(O)c(O)c3)cs2)c1	67.8% [fluorescence artefact?] (active)
Cc1ccc2c(c1)N(CC(=O)N(Cc1ccccn1)Cc1ccco1)C(=O)C(C(C)C)O2 (stereo unspecified)	1.63%
N#CC1=C(N)Oc2c(sc3ccccc23)C1c1ccco1 (stereo unspecified)	51.7% [fluorescence artefact?] (active)
C=CCn1c(=S)[nH]c2nc3c(cc2c1=O)COC(C)(C)C3	-1.84%
Cc1cccc(-n2c(Cc3cc(=O)[nH]c(=O)[nH]3)nnc2SC(C)C)c1	51.8% [fluorescence artefact?] (active)
CS(=O)(=O)N(CC(=O)NCc1ccco1)c1ccc2c(c1)OCO2	44.3%
COc1ccc(-n2c(SCC(=O)Nc3sc4c(c3C#N)CCCC4)nnc2-c2ccc(O)cc2)cc1	60.9% [fluorescence artefact?] (active)
O=C(CN(c1ccccc1)S(=O)(=O)c1ccc(Cl)cc1)Nc1ccccc1C(=O)N1CCCC1	-2.12%
O=C(Nc1nccs1)c1cc(S(=O)(=O)N2CCOCC2)c(Cl)cc1Cl	-7.67%
O=C(c1cccnc1NCc1ccccc1)N1CCOCC1	2.12%
Cc1nnc(SC(C)C(=O)Nc2ccc(S(=O)(=O)NC3CCCCC3)cc2)s1 (stereo unspecified)	17.8%
O=c1c2ccccc2nc(CSc2nnnn2-c2ccccc2)n1-c1ccccc1	61.2% [fluorescence artefact?] (active)
COc1cccc(NS(=O)(=O)c2ccc3[nH]cc(C(=O)NCCCOC(C)C)c(=O)c3c2)c1	19.5%
Cc1ccc(SC(=O)COc2ccc(C)c(C)c2)cc1	-2.52%
CCCn1c(C(Cc2ccccc2)NC(=O)COC)nc2ccccc21 (stereo unspecified)	46.8%
COC(=O)c1cccc(N(C(=O)c2ccco2)C(C(=O)NC2CCCC2)c2ccco2)c1 (stereo unspecified)	-14.4%
Nc1ccc(-c2nnc(-c3ccc(-c4ccccc4)cc3)o2)cc1	19.9%
COc1ccc(N2C(=O)C3CCCN3C2c2cccc(OC)c2)cc1 (stereo unspecified)	-7%
C=C(C)CNC(=S)/N=c1\scc(C)n1CC	77.4% [fluorescence artefact?] (active)
CCOc1cc(N2CCOCC2)c(OCC)cc1NC(=O)COC(=O)[C@H](Cc1c[nH]c2ccccc12)NC(C)=O	-5.51%
CCOC(=O)N1CCN(C(=O)CSc2ccc(Cl)cc2)CC1	-0.13%

Compound	inhibition
COC(=O)c1c(NC(=O)CSc2nncs2)sc2c1CCCCC2	10.9%
Cc1ccc2[nH]c(=O)c(-c3nc4c(C)cccn4c3NCc3ccco3)cc2c1	56.9% [fluorescence artefact?] (active)
c1ccc2c(-c3nn4nnnc4c4ccccc34)cccc2c1	-6.58%
COc1cc(OC)c(-n2c(C)cc(C=O)c2C)cc1Cl	4.25%
COc1ccc(S(=O)(=O)N/N=C\c2ccc(OC)c(COc3ccc(C)cc3[N+](=O)[O-])c2)cc1	27.5%
Oc1c(C(c2ccccn2)N2CCOCC2)ccc2cccnc12 (stereo unspecified)	78.2% [fluorescence artefact?] (active)
CCCCOc1ccc(C(=O)NCc2ccncc2)cc1	0.29%
COc1ccc2[nH]c(=O)c(-c3noc(-c4ccc(F)cc4)n3)cc2c1	63.8% [fluorescence artefact?] (active)
CCOC(=O)C1=C(C)NC(SC)=NC1c1ccccc1 (stereo unspecified)	-3.63%
O=C(NC1CCCC1)C(c1ccccn1)N(C(=O)c1csnn1)C1CCCC1 (stereo unspecified)	3.18%
CCC(=O)NC(Nc1nc2ccc(C)cc2s1)(C(=O)OC)C(F)(F)F (stereo unspecified)	9.59%
CCOC(=O)C1CSC(CC(=O)Nc2ccc(OCC)cc2)C(=O)N1 (stereo unspecified)	-12.7%
COC(=O)c1cc2nc(-c3ccccc3)cc(C(F)(F)F)n2n1	-1.27%
Cc1ccc(S(=O)(=O)NC(=O)COc2ccccc2C)cc1	8.77%
CS(=O)(=O)c1ccc2c(c1)SC1=NC(=O)/C(=C/c3ccco3)C(=N)N12	79% [fluorescence artefact?] (active)
CCC(c1nnnn1C(C)(C)C)N(Cc1cc2cccc(C)c2n2nnnc12)C1CCCC1 (stereo unspecified)	1.68%
CCn1c(-c2ccoc2C)n[nH]c1=S	-2.85%
Cc1ccc(S(=O)(=O)NCc2cn3ccsc3n2)c(C)c1	0.6%
CCOc1ccc(-c2nnc(-c3ccco3)o2)cc1	-5.81%
CCC(C(=O)NCc1ccc(OC)cc1)n1nc(C)n2c(cc3occc32)c1=O (stereo unspecified)	-7.78%
COc1ccc(Cc2nnc(NS(=O)(=O)Cc3ccccc3)s2)cc1	39.9%
C=CCn1c(SCC(=O)/C(C#N)=C(\C)N)nc2sc(C)c(C)c2c1=O	16.2%
O=C(NCc1cccnc1)Nc1ccccc1F	-19.3%
